# Assay outcomes from PubChem BioAssay.
# USP8 block = blocks human USP8 ubiquitin-rhodamine cleavage; P40818; purified USP8, Ub-rhodamine cleavage fluorescence, 30 min; inhibition, % at 20 µM; actives 4.2% (n = 47,000); AID 1645853
# USP28 inh = inhibitors of human USP28 deubiquitinase; purified USP28, Ub-rhodamine cleavage fluorescence, 30 min; inhibition, % at 25 µM; actives 3% (n = 47,000); Q96RU2; AID 1645857
# USP17 inh = human USP17-like deubiquitinase inhibition; A8MUK1; inhibition, % at 50 µM; actives 6.5% (n = 47,000); AID 1645855; purified USP17, Ub-rhodamine cleavage fluorescence, 3 h
# USP30 block = human USP30 deubiquitinase inhibition; purified USP30, Ub-rhodamine cleavage fluorescence; actives 5.3% (n = 47,000); AID 1645860; inhibition, % at 25 µM
# An asterisk follows results filed as active; . = no result shown. The list is not random: actives were taken first. Their share in the collection is about 13%. Rule as the data show it: active = inhibition above about 30%; inactive = the rest.
SMILES,USP8 block,USP28 inh,USP17 inh,USP30 block
Cc1cccc(OCC(=O)N(C)Cc2cc(=O)[nH]c3ccccc23)c1,30*,14,22,27
Cc1ccc(NC(=O)COc2ccc3oc4c(c3c2)CCCC4)cc1,30,17,14,38*
COc1cccc(CNC(=O)c2ccc3c(c2)NC(=O)C2CCCN32)c1OC (stereo unspecified),70*,-10,54*,-32
COc1ccc(CC(=O)NC[C@H]2C[C@@]3(C)[C@@H](O)CCCC[C@H]3N2C(C)=O)cc1,18,5,14,11
c1ccc(Cn2cccc2-c2nc(-c3ccncc3)no2)cc1,-28,0,-8,-62
COC(=O)c1ccc(CSc2nc3ccncc3n2C(C)C(=O)OC)cc1 (stereo unspecified),-17,10,0,0
O=C(COC(=O)C1CCCN1C(=O)C12CC3CC(CC(C3)C1)C2)c1ccc(Cl)cc1 (stereo unspecified),0,7,8,51*
O=C(Cc1c(C(=O)O)[nH]c2ccccc12)NC1CCCc2ccccc21 (stereo unspecified),22,7,17,1
CCOc1ccc(C(CC(=O)Nc2cc(C)ccn2)N2Cc3ccccc3C2=O)cc1OC (stereo unspecified),13,5,44*,34*
COc1ccc(-c2cn3c(-c4ccccc4)c(-c4ccccc4)nc3n2CCc2ccccc2)cc1,73*,-2,27,-13
O=C1[C@H]2Cc3c([nH]c4ccccc34)C(CCc3ccccc3)N2C(=O)CN1CCCN1CCOCC1 (stereo partly specified),-2,-16,-28,-72
O=C(NCCc1ccc(F)cc1)c1cc2c([nH]c1=O)CCCC2,2,-12,42*,-1
O=C1[C@H]2Cc3c([nH]c4ccccc34)C(c3cccc([N+](=O)[O-])c3)N2C(=O)CN1Cc1ccco1 (stereo partly specified),-14,1,40*,-3
COc1ccccc1Oc1ccc(NS(=O)(=O)c2ccccc2)cc1,15,29,16,0
Cc1cccc(-n2nnc3c(=O)n(CC(=O)Nc4ccc5c(c4)OCO5)cnc32)c1,31*,0,7,17
COc1cccc(NC2=NS(=O)(=O)c3ccccc32)c1,23,23,41*,41*
Cn1c(=O)n(C)c2cc(N3CCCC3)c(NC(=O)c3ccccc3F)cc21,12,8,28,8
O=S(=O)(Nc1ccc(Oc2ccccc2)cc1)c1ccccc1F,4,32*,34*,41*
CC(C)c1ncc2c(n1)C1(CCN(CC3CC=CCC3)CC1)OCC2 (stereo unspecified),3,-12,-17,-14
CCC(C)NC(=O)c1ccc(Cn2c(SCc3ccc(C)cc3)nc3ccncc32)cc1 (stereo unspecified),5,22,4,0
O=C(COC(=O)c1cc2ccccc2cc1O)NCCc1ccccc1,42*,16,0,-1
CC1CC(=O)N(Cc2ccc([N+](=O)[O-])cc2)c2ccccc2S1 (stereo unspecified),-113,62*,-8,33*
CCOC(=O)N1CCC(NC(=O)c2cc(C(=O)Nc3ccc(S(=O)(=O)N4CCCCC4)cc3)ccc2CO)CC1,-12,42*,77*,79*
CCOc1ccc(NC(=O)COC(=O)c2n[nH]c3ccccc23)cc1,-111,3,-14,16
CCOc1ccc2nc(NC(=O)CCS(=O)(=O)c3ccc4c(c3)CCN4C(C)=O)sc2c1,21,3,20,-90
SMILES,USP8 block,USP28 inh,USP17 inh,USP30 block
Cc1cc(N2CCN(c3ncccn3)CC2)nc2ccc(NC(=O)c3cccnc3)cc12,0,21,35*,16
COc1ccccc1-c1ccc(SCC(=O)Nc2ccc3c(c2)OCCO3)nn1,-1,80*,27,40*
Cn1c(=O)c2c(ncn2CCOc2ccc(F)cc2)n(C)c1=O,18,33*,16,30
Cc1ccc(CNCc2cc3c(-c4ccc(F)cc4)nn(-c4ccccc4)c3[nH]c2=O)cc1,45*,-32,-35,-165
CCCCNC(=O)C1CCN(c2ccc(N3CCCCC3)nn2)CC1,-3,15,8,28
CCc1nc(-c2ccc(C(=O)Nc3cccnc3)cc2)no1,-6,49*,-4,-7
Cc1ccc(NC(=O)NCc2nnnn2-c2ccccc2)cc1,2,11,0,18
CNC(=O)c1cc2nc(N(C)C)n(-c3ccc(F)cc3)c2s1,89*,46*,71*,-3
CC(C)c1cccc(OCCOCCN2CCNCC2)c1,8,48*,8,21
O=C(OC1CSc2nc3ccccc3n2C1)c1ccc([N+](=O)[O-])o1 (stereo unspecified),64*,-2,96*,-62
O=C(Nc1nc2c(s1)CCCC2C(=O)NCc1ccncc1)c1ccc2c(c1)OCO2 (stereo unspecified),-141,38*,-15,7
COc1ccc(-c2ccc(CCC(=O)Nc3c(C)cccc3C)o2)cc1,1,12,26,44*
Cc1ccc(CNC(=O)CCCn2c(=O)c3ccccc3n(CC(=O)Nc3cc(C)[nH]n3)c2=O)cc1,4,0,1,4
CCN(CC)c1ccc(NC(=O)c2cnn3c(C(F)F)cc(-c4ccc(OC)cc4)nc23)cc1,11,11,16,14
N#Cc1ccc(Cl)cc1NC(=O)CSc1ncccc1C(=O)O,0,4,9,11
CC(=O)c1ccc(NC(=O)C2CCN(c3cncnc3N3CCCC3)CC2)cc1,-3,89*,-14,-12
Cc1cccc(C(=O)Nc2ccccc2Sc2nc3c(c(=O)n(C)c(=O)n3C)n2C)c1,19,31*,33*,71*
COc1ccc(CNC(=O)c2ccccc2NC(=O)c2ccccc2F)cc1,3,0,10,1
COc1ccc(S(=O)(=O)Nc2cccc(C(=O)Nc3cc(C)on3)c2)cc1,1,8,10,24
O=C(Cn1cncc(-c2nc(-c3ccccc3)cs2)c1=O)Nc1ccc(F)cc1F,41*,-10,15,-40
OC(c1ccc2c(c1)OCO2)c1ncc(-c2ccc(Cl)cc2)[nH]1 (stereo unspecified),5,-4,-11,-43
O=C(CCCCCn1c(=O)c2sccc2n(CC(=O)c2ccc(F)cc2)c1=O)NCc1ccccc1Cl,45*,16,19,39*
COc1cc(C2CC(=O)Nc3n[nH]c(-c4ccccc4)c32)cc(OC)c1OC (stereo unspecified),6,-1,0,-1
O=C(c1nnc(-c2cc(S(=O)(=O)N3CCCCCC3)c[nH]2)o1)N1CCCC1,19,6,21,30
CCc1noc(-c2cccnc2N2CCCN(C(=O)c3ccccc3)CC2)n1,1,12,0,17
CCOc1ccc2nc(NCCc3ccc(Cl)cc3Cl)sc2c1,9,44*,11,16
COc1cccc(N2CCN(c3ccc4nnc(CCC(=O)NC5CCCC5)n4n3)CC2)c1,65*,7,22,20
